The record followed here is PubChem BioAssay AID488890 (Southern Research Specialized Biocontainment Screening …, 2010).

The campaign covered roughly 320,000 compounds. About 1,300 (0.41%) were called active. About 3% were inconclusive and are not listed. How the calls were made is not given here. Only a sample is shown. Results with a measured potency or affinity are listed apart.

The assay in a line: growth inhibition of non-replicating M. tuberculosis (AID 488890).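 Further: plate controls were DMSO cells for no effect and high antibiotic wells for full effect.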 The note with it: Mycobacterium tuberculosis non-replicating, at 25 µM, stronger effect = higher value.
For orientation: inhibition means the change of the read-out against control, counted positive when it falls. Regarding `COc1ccc(C(=O)C2CCCN(C(=O)c3cccc(Cl)c3F)C2)cc1OC` (stereo unspecified), the inhibition came to 8.33%. As to `Cc1cccnc1NC(=O)c1ccc2c(c1)NC(=O)C(C)S2` (stereo unspecified), the inhibition is -14.1%.

On to `Cc1ccc(SCC(=O)Nc2cc(S(=O)(=O)N3CCCCC3)ccc2C)cc1`, for which the inhibition turned out to be 29.3%.

In the case of `O=C(Cn1nc(-c2ccccc2F)ccc1=O)Nc1ccc(S(=O)(=O)N2CCCCCC2)cc1`, the inhibition was determined as 30.3%. On to `O=C(NN=C1CCCC1)c1ccc(Cl)cc1`, for which the inhibition is -5.56%. With `O=C1CCC/C(=N\NC(=O)COc2ccc(Cl)cc2)C1`, the inhibition is 2.35%.

Regarding `O=C1OC(/C(=C\Nc2ccc(F)cc2F)[N+](=O)[O-])c2ccccc21` (stereo unspecified), the inhibition is -5.17%. The result for `O=C1OC(/C(=C\Nc2ccccc2)[N+](=O)[O-])c2ccccc21` (stereo unspecified) reads -1.48%. For the compound `CC(C)(C)c1cc(NCCCn2ccnc2)n2ncc(-c3ccc(Cl)cc3)c2n1`, the inhibition was found to be 67.9%.

With `CC(C)(C)c1cc(NCCCn2ccnc2)n2ncc(-c3ccccc3)c2n1`, the inhibition is 73.1%.

Turning to `CCOC(=O)c1ccc(N2CN(CC)CNC2=S)cc1`, the inhibition is 51.5%.

For `OC(CCc1cccc(Cl)c1)c1cccs1` (stereo unspecified), the inhibition was found to be 75.1%. For the compound `CCO[C@H]1OC(C(=O)N2CCN(Cc3ccc4c(c3)OCO4)CC2)=C[C@@H](C)[C@@H]1CCCO`, the inhibition was -18%. As for `COc1ccccc1CCNC(=O)c1ccoc1C`, the inhibition was 3.23%.

On to `COc1ccccc1OCCNC(=O)c1ccc(C)o1`, for which the inhibition is -13.1%. Consider `CCOC(=O)c1cc(C(=O)NC(C)c2ccccc2)c(=O)[nH]c1C` (stereo unspecified), for which the inhibition was -20.4%. For `CC(C)NC(=O)COC(=O)c1cc(Br)ccc1Cl`, the inhibition came to 75.9%.

`CC(C)(C)NC(=O)COC(=O)c1cc(Br)ccc1Cl`: the inhibition was 63.1%.

Turning to `COC(=O)CNC(=O)COC(=O)c1cc(F)c(F)cc1Cl`, the inhibition was found to be 42.5%. As for `CNC(=O)COC(=O)c1cc(F)c(F)cc1Cl`, the inhibition is 19.5%. The result for `Cc1ccc(C)c(NC(=O)C2CC3CCC2C3)c1` (stereo unspecified) reads 15.3%; that for `CC(C)(C)OC(=O)C[C@@H]1C/C=C\C[C@@H](CC(=O)N(CCO)Cc2ccccc2)C(=O)N[C@H](Cc2c[nH]c3ccccc23)COC1=O`, 67%. Regarding `Cc1ccc(SCC(=O)OCC(=O)N2CCN(C(=O)c3ccco3)CC2)c(C)c1`, the inhibition turned out to be 15.3%.

As to `Cc1ccc(/C=C/C(=O)N2CCCC(C(N)=O)C2)o1` (stereo unspecified), the inhibition is 4.1%. With `O=C(c1ccc2c(c1)N(Cc1ccccc1F)C(=O)c1ccccc1S2)N1CCOCC1`, the inhibition worked out at 33.2%. As to `Cc1ccccc1OCc1n[nH]c(=S)n1-c1ccccc1`, the inhibition is -9.9%. The result for `O=C(COC(=O)c1ccccc1NCCO)NCC1CCCCC1` reads 23.3%; that for `CCOc1ccc2nc(NC(=O)c3cccnc3)sc2c1`, 8.67%; that for `CCOc1ccc2nc(NC(=O)c3ccc(C)o3)sc2c1`, 27.5%.

On to `CCOc1ccc2nc(NC(=O)c3ccoc3C)sc2c1`, for which the inhibition stood at 54.7%. The result for `CCOc1ccc2nc(NC(=O)Nc3ccccc3)sc2c1` reads -2.52%; that for `COc1ccc(/C=C/C(=O)Oc2cccc(/C=N/NC(=O)Cc3ccc(Br)cc3)c2)cc1`, 23.8%; that for `CC(NS(=O)(=O)c1ccc2c(c1)CC(C)N2C(=O)C1CC1)c1ccccc1` (stereo unspecified), 12.7%. As for `CCCc1cc(=O)[nH]c(SCC(=O)Nc2cc(S(=O)(=O)N3CCOCC3)ccc2N(CC)CC)n1`, the inhibition stood at 18.9%.

As for `CCCCn1c(N)c(N(CCOC)C(=O)COc2ccc(C(C)=O)cc2)c(=O)[nH]c1=O`, the inhibition is -6.71%. Turning to `O=C(N/N=C/c1coc2ccccc2c1=O)c1ccncc1`, the inhibition was 76.8%. Regarding `O=C(N/N=C/c1ccc(F)cc1)c1ccncc1`, the inhibition was 53.7%.

With `O=C(N/N=C/c1cc2c(cc1Cl)OCO2)c1ccc2c(c1)OCCO2`, the inhibition was -6.98%. Regarding `O=C(N/N=C/c1ccc[nH]1)c1ccc(O)cc1`, the inhibition amounted to 46.7%. Regarding `O=C(N/N=C/c1cc2c(cc1Cl)OCO2)c1cccc(Br)c1`, the inhibition is -12.4%. In the case of `O=C(N/N=C/c1ccc[nH]1)c1ccc([N+](=O)[O-])cc1`, the inhibition was -12.7%. Take `O=C(N/N=C\c1ccc[nH]1)c1cncc(Br)c1`: the inhibition was determined as 4.75%.

`COc1ccc(C(=O)N/N=C\c2coc3ccccc3c2=O)cc1`: the inhibition turned out to be 50.1%.

Turning to `CCOc1cc(C(=O)NCc2ccc(-c3nc4ccccc4o3)cc2)cc(OCC)c1OCC`, the inhibition was 5.09%. On to `O=C(Cc1ccc(Cl)cc1)N/N=C/c1ccccc1`, for which the inhibition turned out to be 16.8%. With `Cc1ccc(/C=N\Nc2cn[nH]c(=O)c2Cl)cc1`, the inhibition is -3.74%. The same measure for `CCc1ccccc1Nc1nc2ccccc2n1C`: 43.6%; for `CC(C)CNS(=O)(=O)c1ccc(S(=O)(=O)N2CCN(CCC#N)CC2)cc1`: 6.46%; for `O=C(N/N=C/c1ccccc1)c1ccc2c(c1)OCO2`: 51.5%. `COc1cccc(/C=N/NC(=O)CNC(=O)c2ccc3c(c2)OCCO3)c1O`: the inhibition was -7.52%. The same measure for `COc1cccc(/C=N/NC(=O)N/N=C/c2cccc(OC)c2O)c1O`: -1.08%. `O=C(N/N=C/c1ccc2c(c1)OCO2)c1ccc2c(c1)OCO2`: the inhibition stood at 23.3%. In the case of `CCOc1cc(/C=N/NC(=O)c2ccc3c(c2)OCCO3)cc(Br)c1O`, the inhibition came to 11.1%.

Turning to `COc1cc(/C=N/NC(=O)c2ccoc2C)cc(OC)c1O`, the inhibition is -10%.

Consider `CCN(CC(=O)Nc1sc2c(c1C#N)CCC(C)C2)Cc1nc2ccccc2c(=O)[nH]1` (stereo unspecified), for which the inhibition is 5.89%. Regarding `NC(=O)C1CCCN1` (stereo unspecified), the inhibition turned out to be 3.98%.

On to `CC1(C)CC(=O)c2cnc(NCC3CCCO3)nc2C1` (stereo unspecified), for which the inhibition is -8.53%. As to `COC(=O)CSc1nnc2c3c4c(sc3nc(-n3nc(C)cc3C)n12)COC(C)(C)C4`, the inhibition amounted to 0.76%. In the case of `O=C1c2ccccc2C(=O)N1CCC#Cc1ccc2cc(CCCO)oc(=O)c2c1`, the inhibition was 12.8%. As for `CCc1ccc(OCc2ccc(C(=O)NCc3ccccn3)o2)cc1`, the inhibition was determined as 64.5%. In the case of `O=C(c1ccc(COc2ccccc2Cl)o1)N1CCCC1`, the inhibition was -8.31%. Turning to `O=C(Nc1ccccn1)c1ccc(COc2ccccc2Cl)o1`, the inhibition came to 72.4%.

In the case of `CCOc1ccc(OCc2ccc(C(=O)O)o2)cc1`, the inhibition stood at 18.9%.

As to `N/C(=N\N=C\c1cccs1)SC1CC(=O)N(c2ccc(Br)cc2)C1=O` (stereo unspecified), the inhibition was 7.06%.

Regarding `Cc1cc(C(=O)N/N=C/c2c[nH]c3ccccc23)c(C)o1`, the inhibition is 4.64%. As for `Cc1cccc(C)c1NC(=O)Cc1cccs1`, the inhibition was found to be 3.18%. As to `Cc1cc(C)c2nc(SC3CCOC3=O)cc(C)c2c1` (stereo unspecified), the inhibition is 0.02%. As to `CC12CCC(C/C1=N\OC(=O)c1c(F)cccc1F)C2(C)C` (stereo unspecified), the inhibition is -9.61%.

Take `CC(=O)Nc1ccc(Oc2nc(C(F)(F)F)nc3ccccc23)cc1`: the inhibition was 1.04%. The same measure for `COCC1CCCCN1Cc1cn(-c2ccccc2)nc1-c1ccc2c(c1)OCO2` (stereo unspecified): 0.23%. For the compound `CSc1ccccc1NC(=O)c1ccc(N2CCCC2=O)cc1`, the inhibition amounted to 7.7%. On to `C=CCN=C1NN=C(c2cc(C)n(CC=C)c2C)CS1`, for which the inhibition was -5.39%. The result for `C=CCn1c(C)cc(C2=NNC(=NC(C)(C)C)SC2)c1C` reads 27%; that for `Cc1ccnc(NS(=O)(=O)c2ccc(NC(=O)c3ccc(Cl)cc3[N+](=O)[O-])cc2)n1`, -0.5%. Consider `CN(C)NC(=O)c1ccc([N+](=O)[O-])s1`, for which the inhibition came out at 11.4%.

Take `Cc1cccc(C)c1NC(=O)c1ccc([N+](=O)[O-])s1`: the inhibition worked out at 67%.

As to `CC(=O)Nc1ccc(S(=O)(=O)Nc2nccc(C)n2)cc1`, the inhibition was 20.2%. As for `Cc1cccc(NC(=O)c2cc3cc([N+](=O)[O-])ccc3s2)n1`, the inhibition is 16.8%. As for `O=C(Nc1ccccc1F)c1cc(C(=O)Nc2ccccc2F)cc([N+](=O)[O-])c1`, the inhibition turned out to be 5.63%. Take `O=c1[nH]c2c(c(=O)n1C1CCCCC1)CCC2`: the inhibition was -6.62%. For `COC(=O)c1cccc(CSc2nnc(-c3ccco3)n2-c2ccccc2)c1`, the inhibition was determined as 24%. In the case of `C=CCC(C=C)S(=O)(=O)c1ccc(C)cc1` (stereo unspecified), the inhibition is -2.81%. In the case of `CCCCCC1CC(/C(C)=N/NC(N)=O)OC1=O` (stereo unspecified), the inhibition was 9.08%. The result for `COCCNC(=O)c1nc2ccccc2s1` reads 52.5%. Take `CCN1CCN(C(=O)c2ccc(-c3nc4ccccc4s3)s2)CC1`: the inhibition is -3.89%. The same measure for `COCCNC(=O)COC(=O)CSCc1nc2ccccc2s1`: -4.84%; for `CCNC(=O)COC(=O)c1cc(C)nc2ccccc12`: -1.86%.

`O=C(c1ccc(-c2nc3ccccc3s2)s1)N1CCOCC1`: the inhibition is -4.2%. As to `Cc1noc(C)c1COC(=O)c1ccc(-c2nc3ccccc3s2)s1`, the inhibition is 9.44%.

`O=S(=O)(Nc1ccc2cn[nH]c2c1)c1ccc(C(F)(F)F)cc1`: the inhibition is 21.1%.

For `Cc1occc1C(=O)N/N=C/c1cccnc1`, the inhibition was -3.52%. For `Cc1ccc(S(=O)(=O)NCc2ccccc2)cc1C(=O)NCCc1ccc(S(N)(=O)=O)cc1`, the inhibition is -1.65%. Turning to `CSc1ncc(CN2CCN(C3CCCC3)C(CCO)C2)cn1` (stereo unspecified), the inhibition worked out at 6.95%. The same measure for `Cc1cc2oc(=O)cc(CN(C)Cc3cccc(F)c3)c2cc1C`: 12.8%; for `Cc1ccc(/C=C/C(=O)O)cc1S(=O)(=O)NCCCO`: -0.14%; for `CCOc1cc(/C=N/NC(=O)Cn2nc([N+](=O)[O-])cc2C)cc(Br)c1OCc1ccccc1C`: -2.93%.

As to `Cc1cc(C)nc(NN2C(=O)C=CC2=O)n1`, the inhibition was -13.2%. With `C=CCC1(CC=C)CCCN1C(=O)CC1C(=O)NCCN1Cc1cccc(OC)c1OC` (stereo unspecified), the inhibition is -15.7%. Regarding `COC(=O)c1ccc(NC(=O)c2cccc(NC(=O)c3ccccc3)c2)cc1`, the inhibition is 32%.

For `CC1(C)CC2CC(C)(CN2C(=O)COC(=O)c2cccnc2Cl)C1` (stereo unspecified), the inhibition amounted to 14.2%. The same measure for `O=C(Nc1c2c(nn1-c1ccc(F)cc1)CS(=O)(=O)C2)C1CCCC1`: -10.4%. The same measure for `Cc1n[nH]c(C)c1CCCCOc1ccccc1`: 78.1%; for `COc1ccc(OCCCc2c(C)n[nH]c2C)cc1`: -13.9%; for `COc1ccc(OCCCCc2c(C)n[nH]c2C)cc1`: 78.2%. Take `COc1cccc(OCCc2c(C)n[nH]c2C)c1`: the inhibition turned out to be 30.4%.

As to `Cc1ccc2c(c1)N(C(=O)CCC(=O)Nc1ccccc1Br)CC(C)O2` (stereo unspecified), the inhibition is -2.28%. The same measure for `CCOC(=O)N1CCN(C(=O)C2c3cc(OC)c(OC)cc3C(=O)N3CCc4ccccc4C23)CC1` (stereo unspecified): -11.4%. The result for `CC(=O)C1=C(C)Nc2ncnn2C1c1ccc(O)cc1` (stereo unspecified) reads -8.89%; that for `O=C(COC(=O)/C=C/c1ccc(F)cc1)Nc1cccc(S(=O)(=O)N2CCCC2)c1`, 17.9%; that for `CC(=O)Nc1ccc(S(=O)(=O)n2cnc(C)c2)cc1`, -2.83%.

For the compound `FC(F)(Cl)c1nnc2ccc(Sc3ccccn3)nn12`, the inhibition is -6.69%. As for `Cc1ccc2nnc(Cl)n2n1`, the inhibition is -5.68%. The result for `FC(F)(F)c1nnc2ccc(N3CCCC3)nn12` reads 1.54%; that for `FC(F)(F)c1nnc2ccc(N3CCCCCC3)nn12`, 8.69%. In the case of `Clc1ccc2nncn2n1`, the inhibition was 1.77%. The same measure for `FC(F)(F)c1nnc2ccc(N3CCCCC3)nn12`: -3.88%.
